Laboratory results as given in PubChem BioAssay AID1159580 (chemical genetic matrix, 2015).
Where “and” joins values, the source holds several entries; their conditions need not be identical. Equal entries are not always repeated. In all, about 5,500 compounds went through this assay and about 2,000 (36%) were called active. Roughly 18% stayed inconclusive and do not appear here. Rule as the data show it: active = normalized growth mostly below about 0.91 (no sharp cut-off); inconclusive = no clear call, values can overlap the other calls; inactive = mostly above about 0.92. Some of the results follow.

Assay: chemical genetic growth profiling, strain panel (AID 1159580);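 also: tested at 20 µM; growth read once vehicle control cultures reached saturation at 30 °C; 1 = growth at the plate median or of vehicle wells; lower values mean less growth of the strain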
Settings: S. cerevisiae deletion strains, growth OD

Measured: normalized growth

CC(=O)[C@H]1CCC2C3C[C@H](C)C4=CC(=O)CC[C@]4(C)C3[C@@H](O)C[C@@]21C (stereo partly drawn)
inactive: locus YAL021C, strain ccr4, hits give low values 0.988 | locus YAL026C, strain drs2, hits give low values 0.989 | locus YAL030W, strain snc1, hits give low values 0.986 | locus YBL061C, strain skt5, hits give low values 0.988 | locus YBR009C, strain hhf1, hits give low values 1 | locus YBR021W, strain FUR4, hits give low values 0.979 | locus YBR023C, strain chs3, hits give low values 0.983 | locus YBR171W, strain sec66, hits give low values 0.973 | locus YBR229C, strain ROT2, hits give low values 0.994 | locus YBR231C, strain swc5, hits give low values 0.994 | locus YBR279W, strain paf1, hits give low values 0.99 | locus YCL011C, strain gbp2, hits give low values 0.964 | locus YCL016C, strain dcc1, hits give low values 0.953 | locus YCL029C, strain bik1, hits give low values 0.983 | locus YCL061C, strain MRC1, hits give low values 0.989 | locus YCL069W, strain vba3, hits give low values 0.983 | locus YCR088W, strain abp1, hits give low values 0.98 | locus YDL005C, strain med2, hits give low values 0.984 | locus YDL035C, strain GPR1, hits give low values 1.02 | locus YDL040C, strain nat1, hits give low values 0.987 | locus YDL074C, strain BRE1, hits give low values 0.98 | locus YDL101C, strain DUN1, hits give low values 0.993 | locus YDL134C, strain PPH21, hits give low values 1.01 | locus YDL185W, strain tfp1, hits give low values 0.965 | locus YDL192W, strain arf1, hits give low values 0.981 | locus YDR001C, strain nth1, hits give low values 0.977 | locus YDR069C, strain doa4, hits give low values 1.02 | locus YDR101C, strain arx1, hits give low values 0.989 | locus YDR137W, strain rgp1, hits give low values 0.921 | locus YDR159W, strain sac3, hits give low values 1.01 | locus YDR162C, strain NBP2, hits give low values 0.99 | locus YDR195W, strain ref2 0.997 | locus YDR297W, strain sur2, hits give low values 0.985 | locus YDR318W, strain mcm21, hits give low values 0.988 | locus YDR334W, strain swr1, hits give low values 0.963 | locus YDR335W, strain msn5, hits give low values 0.984 | locus YDR388W, hits give low values 0.986 | locus YDR392W, strain spt3, hits give low values 0.897 | locus YDR502C, strain sam2, hits give low values 0.978 | locus YEL003W, strain gim4, hits give low values 1 | locus YEL037C, strain rad23, hits give low values 0.975 | locus YEL061C, strain CIN8 (second series), hits give low values 0.977 | locus YEL061C, strain CIN8, hits give low values 0.99 | locus YER015W, strain faa2, hits give low values 0.992 | locus YER016W, strain bim1, hits give low values 0.996 | locus YER110C, hits give low values 0.969 | locus YER111C, strain swi4, hits give low values 0.982 | locus YER155C, strain BEM2 (second series), hits give low values 1 | locus YER155C, strain BEM2, hits give low values 0.991 | locus YER167W, strain BCK2, hits give low values 0.986 | locus YFR010W, strain ubp6, hits give low values 0.986 | locus YGL078C, strain dbp3, hits give low values 0.991 | locus YGL086W, strain mad1, hits give low values 1.01 | locus YGL167C, strain pmr1, hits give low values 0.971 | locus YGL173C, strain kem1, hits give low values 0.995 | locus YGL227W, strain vid30, hits give low values 0.978 | locus YGL240W, strain doc1, hits give low values 1.02 | locus YGL248W, strain PDE1, hits give low values 0.984 | locus YGL253W, strain hxk2, hits give low values 0.976 | locus YGR135W, strain pre9, hits give low values 0.939 | locus YGR252W, strain gcn5, hits give low values 1.06 | locus YHR013C, strain ard1, hits give low values 0.945 | locus YHR027C, strain rpn1, hits give low values 0.98 | locus YHR030C, strain SLT2, hits give low values 0.996 and 0.986 | locus YHR079C, strain IRE1 (second series), hits give low values 0.98 | locus YHR079C, strain IRE1, hits give low values 0.966 | locus YHR094C, strain hxt1, hits give low values 0.984 | locus YHR129C, strain ARP1, hits give low values 0.995 | locus YHR142W, strain chs7, hits give low values 0.95 | locus YHR200W, strain rpn10, hits give low values 0.981 | locus YIL066C, strain RNR3, hits give low values 0.993 | locus YIL073C, strain SPO22, hits give low values 0.899 | locus YIL125W, strain kgd1, hits give low values 0.996 | locus YIR030C, strain dcg1, hits give low values 0.975 | locus YJL092W, strain hpr5, hits give low values 0.977 | locus YJL095W, strain BCK1 (second series), hits give low values 0.982 | locus YJL095W, strain BCK1, hits give low values 0.969 and 0.976 | locus YJL115W, strain asf1, hits give low values 0.973 | locus YJL129C, strain trk1, hits give low values 0.959 | locus YJL134W, strain LCB3, hits give low values 0.99 | locus YJL154C, strain vps35, hits give low values 0.972 | locus YJL164C, strain tpk1, hits give low values 0.997 | locus YJL166W, strain qcr8, hits give low values 0.979 | locus YJL168C, strain set2, hits give low values 0.994 | locus YJL187C, strain SWE1 (second series), hits give low values 0.993 | locus YJL187C, strain SWE1, hits give low values 0.985 | locus YJR043C, strain POL32, hits give low values 1.03 | locus YJR066W, strain TOR1, hits give low values 0.925
